Screens: PubChem BioAssay, National Center for Advancing Translational Sciences (NCATS)
The list is not random: actives were taken first. Their share in the collection is about 2.3%.
Giardia killer: Giardia lamblia killing; AID 540267; Giardia lamblia trophozoite viability; hit rate 0.15% among 340,000; activity change, % at 7.66 µM, hits read low; in the data active = activity change below about -80%; inconclusive = between about -30% and that limit;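 also: parasites exposed to compound for two days anaerobically before the ATP read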
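Killing of trophozoites was scored by loss of ATP luminescence after a 48 hrs anaerobic exposure to compounds at 37 deg C, using 100 cells per well.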
ELG1 repair inh: blocks ELG1-dependent DNA repair in HEK293T cells; HEK293T ELG1-luciferase reporter, luminescence, 16 h; DNA damage induced by 5-fluorouridine; Potency, µM (series often up to 46.1 µM), usual class: inhibitors; hit rate 2.3% among 330,000; AID 504467; also: nearly all actives have a fitted effect of over 55% in size
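Step one: seed 2,000 cells per well. Step two: pin-transfer compound or DMSO alongside 5-fluorouridine. Step three: incubate 16 hr, 37 °C, 5% CO2. Step four: add ONE-Glo, wait 30 min, read luminescence.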
TRPV1 potentiator: human TRPV1 potentiation. hit rate 0.02% among 320,000. TRPV1-expressing cells, Fluo-8 calcium influx, capsaicin EC20 potentiation. potentiation, % at 8.33 µM. Q8NER1; in the data active = potentiation above about 80%; inconclusive = between about 30% and that limit
Target sequence (Q8NER1 whole entry, looked up): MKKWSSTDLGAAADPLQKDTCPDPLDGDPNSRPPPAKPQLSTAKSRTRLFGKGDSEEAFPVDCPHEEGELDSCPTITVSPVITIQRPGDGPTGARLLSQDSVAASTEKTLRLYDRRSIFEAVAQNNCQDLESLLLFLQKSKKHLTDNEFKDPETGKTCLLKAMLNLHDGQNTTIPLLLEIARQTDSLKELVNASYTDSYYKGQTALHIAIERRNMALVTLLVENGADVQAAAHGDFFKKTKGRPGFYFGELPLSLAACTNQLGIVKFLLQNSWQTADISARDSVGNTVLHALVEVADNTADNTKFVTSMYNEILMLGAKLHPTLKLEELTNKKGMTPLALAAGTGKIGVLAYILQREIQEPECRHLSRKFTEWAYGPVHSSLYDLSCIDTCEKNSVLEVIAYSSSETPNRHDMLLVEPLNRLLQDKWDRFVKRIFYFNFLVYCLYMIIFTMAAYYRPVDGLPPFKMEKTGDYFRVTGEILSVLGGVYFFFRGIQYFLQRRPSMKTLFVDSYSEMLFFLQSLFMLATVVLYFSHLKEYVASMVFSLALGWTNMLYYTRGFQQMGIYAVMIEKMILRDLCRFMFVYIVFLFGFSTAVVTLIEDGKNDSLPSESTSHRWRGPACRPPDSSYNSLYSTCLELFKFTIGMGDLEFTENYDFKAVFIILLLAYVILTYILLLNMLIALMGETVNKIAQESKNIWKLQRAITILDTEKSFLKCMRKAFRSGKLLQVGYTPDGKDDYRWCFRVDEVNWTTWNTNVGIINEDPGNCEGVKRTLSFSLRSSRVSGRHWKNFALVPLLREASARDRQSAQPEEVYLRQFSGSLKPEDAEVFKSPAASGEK
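Fluo-8 calcium influx in TRPV1-expressing cells, kinetic read (ex 480/em 520 nm). Compound added and read 3 min for agonist activity, followed by capsaicin at EC20 final and 2 min further read for enhancement.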
FUS suppressor: rescues growth of FUS-expressing yeast; Potency, µM (series often up to 76.6 µM), usual class: activators; AID 1347120; S. cerevisiae FUS-expressing, growth rescue, OD600, 24 h; hit rate 0.24% among 390,000; also: nearly all actives have a fitted effect of over 55% in size
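S. cerevisiae expressing FUS from galactose induction served as the toxicity model. Growth after 24hr at 30C, read as absorbance at 600 nm, indicates suppression of toxicity; compounds dosed at several concentrations.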
TRPV1 ag: agonists of human vanilloid receptor 1 (TRPV1); Q8NER1; TRPV1-expressing cells, Fluo-8 calcium influx, agonist mode; activation, % at 8.33 µM; hit rate 0.19% among 320,000; AID 540275; in the data active = activation above about 80%; inconclusive = between about 30% and that limit
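Fluo-8 calcium influx in TRPV1-expressing cells, kinetic read (ex 480/em 520 nm). Compound added and read 3 min for agonist activity, followed by capsaicin at EC20 final and 2 min further read for enhancement.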
Large screens that a line does not name were inactive. Unless noted, calls follow the shape of the dose curve; as a rule, active = well fitted curve in the direction sought with a large enough effect; inconclusive = small, poorly fitted or top-dose-only effect, or another doubt; inactive = no such curve, though single readings can be large; an effect the other way counts as inactive or inconclusive.

COc1ccc(CCN(C)Cc2ccc(C(=O)Nc3ccccc3)cc2)cc1OC	ELG1 repair inh 7.3µM
CCC(=O)N1CCN(c2ccccc2NC(=O)c2ccc([N+](=O)[O-])o2)CC1	Giardia killer -90.5, ELG1 repair inh inconclusive
COc1ccc(NC(=O)c2cc(-c3ccccn3)nc3ccccc23)c(OC)c1	ELG1 repair inh 8.2µM (no result: TRPV1 potentiator, TRPV1 ag)
CCOc1cc(/C=N/NC(=O)c2ccc(CN3CCOCC3)cc2)ccc1OCc1ccccc1	ELG1 repair inh 18µM (no result: FUS suppressor)
CCOc1cc(CN2CCN(C(=O)c3cccc4ccccc34)CC2)ccc1OC	ELG1 repair inh 15µM
CCCCCCNC(=O)c1c(O)c2cccc3c2n(c1=O)CCC3	none
COc1cccc(NC(=O)c2cc(-c3ccc(OC)cc3OC)nc3ccccc23)c1	none (no result: ELG1 repair inh, TRPV1 potentiator, TRPV1 ag)
C[C@H](NC(=O)c1nc[nH]c1C(=O)NCc1ccc(CNC(=O)OC(C)(C)C)cc1)c1ccccc1	ELG1 repair inh 18µM, FUS suppressor inconclusive
Cc1cccc(Nc2nc(N)c([N+](=O)[O-])c(N3CCN(C)CC3)n2)c1	ELG1 repair inh inconclusive
Cc1[nH]c2ccc(C(=O)Nc3ccncc3)cc2c1C	ELG1 repair inh 11.6µM
COc1ccccc1NC(c1ccc(Cl)cc1)c1nnc(-c2cccc(F)c2)o1 (configuration not stated)	none (no result: Giardia killer, ELG1 repair inh, TRPV1 potentiator, TRPV1 ag)
CC(C)(C)N1C(=O)[C@H]2[C@@H](c3ccc(Br)cc3)N3C(=O)N(c4cccc(Cl)c4)C(=O)[C@@]3(Cc3ccccc3)[C@H]2C1=O	Giardia killer inconclusive, FUS suppressor 12.6µM
CCc1cccc(NC(=O)CN(C)S(=O)(=O)c2ccc3c(c2)CCCN3C(C)=O)c1	none (no result: Giardia killer, ELG1 repair inh, TRPV1 potentiator, TRPV1 ag)
Cc1[nH]n(C2=NCCS2)c(=O)c1N=Nc1cccc(C(F)(F)F)c1	Giardia killer inconclusive, ELG1 repair inh 2.9µM
Cc1c(NC(=O)c2nc3ccccc3n(C)c2=O)cccc1[N+](=O)[O-]	none (no result: Giardia killer, ELG1 repair inh, TRPV1 potentiator, TRPV1 ag)
COc1ccc(NC(=O)COc2cccnc2[N+](=O)[O-])cc1OC	none
O=C(N/N=C/c1ccc([N+](=O)[O-])o1)c1cc(-c2ccc(-c3ccccc3)cc2)nc2ccccc12	Giardia killer -98, ELG1 repair inh inconclusive, FUS suppressor inconclusive
COc1ccc(/C=N/NC(=O)c2cc(-c3ccccc3)nc3ccccc23)c(OC)c1	ELG1 repair inh 12µM
CCN(CC)S(=O)(=O)c1cccc(NC(=O)COc2ccc(C#N)cc2OC)c1	ELG1 repair inh inconclusive
Cc1cc(C(=O)COC(=O)Cc2n[nH]c(=O)c3ccccc23)c(C)n1-c1cccc(C(F)(F)F)c1	ELG1 repair inh 23.1µM (no result: FUS suppressor)
CC(=O)c1cccc(NC(=O)c2ccc3c(=O)n4c(nc3c2)CCCCC4)c1	none
Cc1cc(N/N=C/c2ccc([N+](=O)[O-])o2)nc2ccccc12	Giardia killer -82
CCOC(=O)c1cnc(-n2nc(C)cc2C)nc1NCc1ccc2c(c1)OCO2	ELG1 repair inh 20.6µM
Cc1c(CCNC(=O)c2ccc(Br)o2)sc2nc(-c3ccc(Cl)cc3)nn12	none (no result: Giardia killer, ELG1 repair inh, TRPV1 potentiator, TRPV1 ag)
CCCCCOC(=O)c1ccc(OC(=O)c2sc3ncn(Cc4cccc(F)c4)c(=O)c3c2C)cc1	none (no result: Giardia killer, ELG1 repair inh, TRPV1 potentiator, TRPV1 ag)
CC1(C)CC2CC(C)(CN2C(=O)NC(=O)c2ccccc2)C1 (configuration not stated)	none (no result: FUS suppressor)
N#C/C(=N\Nc1ccccc1)C(N)=S	ELG1 repair inh inconclusive
COc1ccc([C@@H]2[C@@H]3C(=O)N(C(C)(C)C)C(=O)[C@@H]3[C@]3(Cc4ccccc4)C(=O)N(c4cccc(Cl)c4)C(=O)N23)cc1	FUS suppressor 28.2µM
CCOC(=O)C1=C(O)/C(=C/c2cn(CC(=O)N3CCCC3)c3ccccc23)SC1=Nc1ccccc1	ELG1 repair inh 4.1µM
CC(C)c1ccc(NC(=O)CSC2=Nc3ccccc3C3=NC(CCC(=O)NCc4cccs4)C(=O)N23)cc1 (configuration not stated)	none (no result: Giardia killer, ELG1 repair inh, TRPV1 potentiator, TRPV1 ag)
Cc1ccc(-c2cc(C(=O)Nc3cc(C)on3)c3ccccc3n2)cc1	none (no result: FUS suppressor)
O=C1C2C(c3ccccc3)(C(=O)N1c1ccc(Cl)cc1)C2(c1ccccc1)c1ccccc1 (configuration not stated)	ELG1 repair inh 6.5µM (no result: FUS suppressor)
CC(C)C(=O)N1CCN(c2ccccc2NC(=O)c2ccc(Br)o2)CC1	ELG1 repair inh inconclusive (no result: TRPV1 potentiator, TRPV1 ag)
O=C(C1CCN(S(=O)(=O)c2cccc3nsnc23)CC1)N1CC=C(c2ccccc2)CC1	ELG1 repair inh 18µM (no result: TRPV1 potentiator, TRPV1 ag)
COc1ccc(/C=N/NC(=O)c2cccnc2)cc1CN1CCN(c2ccc(F)cc2)CC1	ELG1 repair inh inconclusive
O=C(C1CCC(CNS(=O)(=O)c2cccc3nsnc23)CC1)N1CC=C(c2ccccc2)CC1 (configuration not stated)	ELG1 repair inh 21µM
Cc1ccc(Nc2nc(N)c([N+](=O)[O-])c(N3CCOCC3)n2)cc1C	ELG1 repair inh 13µM
O=C(NCC1CCCO1)c1ccc2c(=O)n(CC3CCCO3)c(=S)[nH]c2c1 (configuration not stated)	none
